GLP-1R agonist – GLP-1 receptor (human) agonism | Potency, µM (highest dose often 45.6 µM), without a hit: at the highest dose activation, hits mostly activators | 380,000 tested, 0.007% active | HEK293 GLP-1R CRE-luciferase, luminescence, 4-6 h; cells express a hypersensitive GLP-1R form; also: % of control where 0% means no effect
GLP1R cytotox – cytotoxic in the GLP-1 receptor inverse agonist counter-screen; HEK293 cAMP-luciferase reporter cells, luminescence, 24 h; Potency, µM (top dose mostly 38.3 µM), for the others: at the highest dose activity change, negative = inhibition, actives largely listed as inhibitors; 410,000 tested, 0.13% active;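 also: loss of luciferase light is scored as toxicity; % is scaled to controls: 0 for no effect and ±100 for the full control effect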
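Step one: seed cells (200 cells/uL, DMEM with 10% Nu serum, 1% pen-strep). Step two: 12-hour incubation at 37 deg C. Step three: pin 23 nL compound, incubate 24 hr. Step four: add luciferase reagent, read luminescence 12 min later.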
GLP1R inv ag – acts as inverse agonist at human GLP-1 receptor; Potency, µM (highest dose often 38.3 µM), inactives show top-dose activity change, negative = inhibition, usual class: inhibitors; HEK293 GLP-1R CRE-luciferase, luminescence, 24 h; GLP-1R form is constitutively active; P43220; 410,000 tested, 1.6% active; also: % is scaled to controls: 0 for no effect and ±100 for the full control effect; nearly all actives have a fitted effect of over 55% in size
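Cells are plated, allowed 12 hours at 37 deg C, then treated with compounds for 24 hr before luciferase detection reagent is added and luminescence is read after 12 min at room temperature. The HEK293 line carries constitutively active GLP-1R with a cAMP-responsive reporter.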
ClpP mod – qHTS Assay for Activators of ClpP. 340,000 tested, 1.9% active. ATP-dependent Clp protease proteolytic subunit (Bacillus subtilis (strain 168)), P80244. purified B. subtilis ClpP, FRET peptide cleavage, 20 min. Potency, µM (series often up to 57.5 µM), for inactives: at the highest dose activity change, negative = active; active = well fitted falling curve with a large enough effect; inconclusive = small, poorly fitted or top-dose-only effect; inactive = no such curve, though single readings can be large or run the other way; also: the source files actives as falling curves though it sought activators and does not explain the sign; nearly all actives have a fitted effect of over 65% in size
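Purified B. subtilis ClpP, 10 microg/mL final in Tris/HCl pH8 with KCl, BSA, glycerol and Tween-20, cleaved an Abz/nitrotyrosine-quenched decapeptide. Fluorescence (ex 320, em 430) was read at 0 and 20 min at room temperature. Delta was normalized to 5.8 microM ADEP and DMSO/no-enzyme controls.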
An asterisk follows results filed as active; ? = inconclusive; . = no result given; ! = not active in a repeat; [ ] = dose if it differs, or a comment. An excerpt weighted towards active compounds, which were near 3.2% of everything screened. Unless noted, calls follow the shape of the dose curve; as a rule, active = well fitted curve in the direction sought with a large enough effect; inconclusive = small, poorly fitted or top-dose-only effect, or another doubt; inactive = no such curve, though single readings can be large; an effect the other way counts as inactive or inconclusive. Potency is read from the fitted curve at half-maximal effect.

SMILES | GLP-1R agonist | GLP1R cytotox | GLP1R inv ag | ClpP mod
CCCOc1cccc(C(=O)Nc2cc(-c3nc4ccccc4[nH]3)ccc2C)c1 | . | ? | ? | -29%
CCN(CC)CCNCC(=O)Nc1ccc(Cl)cc1C(=O)c1ccccc1 | -2% | -4% | ? | -1%
CCN(CC)C(=O)c1ccc(NC(=S)NC(=O)CCc2ccccc2)cc1 | -4% | -13% | ? | 0%
Cc1cccc(N2C(=O)NC(=O)/C(=C\c3cc(C)n(-c4sc5c(c4C#N)CCCC5)c3C)C2=O)c1C | 8% | -6% | 3.5µM* | .
CCOC(=O)[C@]12Cc3cc(Cl)ccc3[C@H]1N(C1CCCCC1)C(=O)c1ccccc12 | -26% | ? | 4.5µM* | -4%
COC(=O)c1cc2c(s1)=NC=NP=2(N1CCOCC1)N1CCOCC1 | -5% | -5% | 14% | 28µM*!
O=c1[nH]c(=O)n(Cc2ccc(F)cc2)c(O)c1/C=N/Nc1ccccc1 | 0% | 0% | 4.5µM* | .
S=C(NCCC(c1ccccc1)c1ccccc1)Nc1ccc(Cl)cc1 | 1% | ? | 0% | -1%
CCOC(=O)c1c(-n2c(C)cc(C=C3C(=O)NC(=O)NC3=O)c2C)sc2c1CCCC2 | -7% | 6% | -5% | -1%
COC(=O)c1c(NC(=O)/C=C/C(=O)O)sc(C)c1-c1ccc(C(C)C)cc1 | 1% | ? | ? | -2%
Cc1nnnn1/C(=C\c1ccccc1)C(=O)OCC(=O)NC1CCCCC1 | -28% | ? | ? | -1%
O=C1Nc2ccccc2/C1=C/c1nc2ccccc2c(=O)n1-c1ccc(O)cc1 | 9% | ? | 10µM* | .
COc1cccc([C@@]2(O)CCCC[C@@H]2CN(C)C)c1 | ? | -14% | -15% | .
COc1ccc(-c2nc(CSCC(=O)N3CCC4(CC3)OCCO4)c(C)o2)cc1OC | 28% | -11% | 24% | ?
CCCCCn1c(=O)c(C(=O)NCc2ccncc2)c(O)c2ccccc21 | 2% | -5% | 0% | -26%
O=C(Nc1ccccn1)NC12CC3CC(CC(C3)C1)C2 | 2% | -17% | 1.4µM* | -27%
Fc1ccc([C@@H]2CCNC[C@H]2COc2ccc3c(c2)OCO3)cc1 | -6% | ? | 8.9µM* | 0%
NS(=O)(=O)c1ccc(CCNc2ccn3nc(-c4cccc(C(F)(F)F)c4)cc3n2)cc1 | -5% | -13% | ? | 4%
N#CC1=C(N)C2=CCCC[C@H]2[C@H](c2ccccc2)C1(C#N)C#N | -38% | 85% | 4.5µM* | 23%
N=C(N)c1c(O)n(C2CCCCC2)c(=O)n(C2CCCCC2)c1=O | -38% | 11µM* | 4.5µM* | -6%
CCCCOc1ccccc1C1CC(=O)Nc2cc(C)c(C)cc21 (centres undefined) | . | ? | 13µM* | -4%
CN(C)c1ccc(CN2CCc3nc(N4CCN(c5ccccn5)CC4)ncc3C2)cc1 | . | 1% | ? | 6%
CCN(CC)CCCNc1nc2cc(OC)c(OC)cc2c2nc(-c3ccccc3)nn12 | -17% | ? | ? | 32µM*
CCCCCN1C(C(=O)c2ccccc2)=C(NC(=O)c2ccc(OC)c(OC)c2)c2ccccc2S1(=O)=O | . | 84% | 10µM* | 1%
CCOC(=O)[C@]12Cc3cc(Cl)ccc3[C@H]1N(C)C(=O)c1ccccc12 | -10% | 4% | 21% | 0%
SMILES | GLP-1R agonist | GLP1R cytotox | GLP1R inv ag | ClpP mod
O=C(c1cccn2c(=O)c3ccccc3nc12)N1CCC2(CC1)OCCO2 | -7% | 118% | 0% | ?
CC(Cc1ccccc1Sc1ccccc1O)N(C)C (centres undefined) | -15% | 6% | 7.9µM* | -8%
CCOc1cccc(-c2nn(-c3ccccc3)cc2/C=C(/C#N)C(=O)NCCCn2ccnc2)c1 | -2% | ? | ? | 25µM*
COC(=O)C1=C(c2ccc(-c3ccccc3)c(F)c2)C[C@@H]2CC[C@H]1N2C(=O)NCc1cc(C)oc1C(F)(F)F | -7% | 4% | 3.5µM* | -8%
CC(C)c1ccc(NC(=O)Cn2c(=O)oc3cc(S(=O)(=O)N4CCCC4)ccc32)cc1 | 0% | ? | ? | 1%
CC(C)CC(=O)Nc1ccc(C(=O)Cn2c(=O)oc3ccccc32)cc1 | -5% | -28% | ? | -1%
CCCNc1oc(-c2cccc3ccccc23)nc1C#N | 2% | 251% | 26% | 28µM*
COc1ccc(C)c2sc(NC(=O)CCS(=O)(=O)c3ccccc3)nc12 | -3% | ? | 19% | -3%
COc1cccc(C2(O)CCSCC2CN(C)C)c1 (centres undefined) | -12% | -4% | 4% | 3.5µM*
O=C(Nc1ccc2nn(-c3ccccc3)nc2c1)c1ccc2c(c1)OCCO2 | -19% | ? | ? | 8.9µM*
CCOC(=O)N1CCN(Cc2nc3cc(NC(=O)c4cccc(C)c4)ccc3n2C(C)C)CC1 | . | ? | ? | 0%
O=C(NC(c1ccc(-c2ccccc2)cc1)c1cnccn1)C1CCN(Cc2ccc(Oc3ccccc3)cc2)CC1 (centres undefined) | 1% | ? | 4µM* | -2%
COc1ccc(C(=O)Nc2ccc(-c3cc(C(F)(F)F)nn3-c3ccccc3)cc2)cc1OC | . | -19% | ? | 5%
Cc1ccc(C2c3c(-c4cc(C)ccc4O)n[nH]c3C(=O)N2Cc2ccco2)cc1 (centres undefined) | . | ? | ? | -2%
CCCNc1nc2c(c(=O)[nH]c(=O)n2C)n1Cc1ccc(F)cc1 | 12% | 3% | 65% | 2%
Cc1ccccc1CN1CCc2nc(N3CCN(c4ccccn4)CC3)ncc2C1 | . | -12% | ? | 97%
CCCCNc1cc(C)nc(NCc2ccccc2)n1 | 9% | 11µM* | ? | 0%
Cc1ccc(/C=C/C(=O)c2ccc(O)cc2)cc1 | -3% | ? | ? | .
COc1cccc(CN(C)C[C@@H]2OCc3ccccc3-c3c(n(C)c4ccccc34)C(=O)N([C@@H](C)CO)C[C@H]2C)c1 | -3% | ? | 10µM* | -4%
CC(CN1CCNCC1)(NS(=O)(=O)c1ccccc1)c1ccccc1 (centres undefined) | -6% | ? | 3.5µM* | -1%
Nc1ccccc1C(=O)OCCOc1ccccc1 | -2% | 0% | ? | 28µM*
CNC(=O)Oc1cccc(-c2cn3cc(OC(=O)NC)ccc3n2)c1 | 1% | -17% | 13% | 14µM*
Cc1ccc(C(O)(c2ccc(C)c(C)c2)C2CN3CCC2CC3)cc1C (centres undefined) | 3% | ? | ? | -1%
CN1CCN(C(=O)COc2ccc3ccccc3c2)CC1 | 0% | 2% | 14% | .
COc1cccc(NP(=O)(Oc2ccccc2)Oc2ccccc2)c1 | -4% | 11% | 5µM* | -2%
Cc1oc(-c2cccs2)nc1CSCC(=O)N1CCC2(CC1)OCCO2 | 3% | 0% | 17% | 1.4µM*
COc1ccc(-n2c(/C=C3\C(=O)Nc4ccccc43)nc3ccccc3c2=O)cc1 | 7% | -1% | -9% | .

Screening data: PubChem BioAssay, National Center for Advancing Translational Sciences (NCATS)
